# Results: the supplement of paper PMC3334620
# Over roughly 33,000 sequences, “E-score (-0.5 to 0.5)” has its median near -0.032; the highest 2% begin near 0.36. Many of the other results were omitted from the sample, so the highest values are more common in it than they were.
# Biological target: T1, Sko1 (UniProt Q02100)
# T1 sequence: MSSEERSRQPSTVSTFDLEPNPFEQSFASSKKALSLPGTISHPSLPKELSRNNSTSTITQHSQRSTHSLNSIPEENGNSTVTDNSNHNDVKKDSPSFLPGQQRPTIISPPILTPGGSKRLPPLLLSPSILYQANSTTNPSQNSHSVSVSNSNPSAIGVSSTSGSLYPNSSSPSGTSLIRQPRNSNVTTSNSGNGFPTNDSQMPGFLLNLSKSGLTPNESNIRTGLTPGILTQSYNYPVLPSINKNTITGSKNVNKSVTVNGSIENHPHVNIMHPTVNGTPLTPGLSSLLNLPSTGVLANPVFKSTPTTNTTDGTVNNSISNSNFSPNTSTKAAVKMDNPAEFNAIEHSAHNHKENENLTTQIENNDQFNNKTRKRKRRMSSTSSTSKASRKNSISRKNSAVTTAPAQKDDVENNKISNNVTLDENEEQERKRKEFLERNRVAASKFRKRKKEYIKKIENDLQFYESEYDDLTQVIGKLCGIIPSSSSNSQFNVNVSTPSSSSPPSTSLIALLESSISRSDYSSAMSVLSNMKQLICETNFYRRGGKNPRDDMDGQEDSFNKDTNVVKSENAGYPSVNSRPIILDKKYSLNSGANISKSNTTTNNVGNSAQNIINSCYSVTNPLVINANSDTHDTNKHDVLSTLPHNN
# Test: PBM E-score (8-mer binding enrichment) (E-score (-0.5 to 0.5)); higher = stronger / more preferred TF binding
# Conditions: protein concentration: 200 nM; construct: GST-full length
# Procedure: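 Universal 'all 10-mer' protein binding microarrays (Agilent AMADID 015681) probed with GST-tagged S. cerevisiae TFs (full-length or DBD) made by in vitro transcription/translation (PURExpress), about 100-200 nM. Bound TF was detected with fluorescent anti-GST. Each ungapped 8-mer (which stands for itself and its reverse complement) is scored by the PBM enrichment score (E-score), a modified Wilcoxon-Mann-Whitney statistic from -0.5 to +0.5, computed with the Universal PBM Analysis Suite. Scale: above 0.35 generally sequence-specific binding.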
row,Sequence,PBM E-score
1,GGCGGACC,-0.321
2,ATTCTTGC,0.0625
3,GAGGGCGA,-0.265
4,GCAGCGGC,-0.178
5,GGTCACTA,0.0129
6,ATAGCCTA,-0.0632
7,CCTATGTA,-0.0157
8,ATTACGCA,0.47
9,CGTGACCA,-0.0216
10,ACCTATCT,-0.0547
11,AGATTTGA,0.144
12,AATGATGA,0.328
13,GTACGGAA,-0.00063
14,TGATAGAA,0.0834
15,GAAGCACC,-0.0674
16,AAAACGCC,0.0157
17,AAATTGGA,0.0977
18,CCGTGTCA,-0.186
19,CGATCTAA,0.0385
20,ACTAGGGC,-0.211
21,CTACATTA,0.00265
22,ACGTAGGC,0.425
23,AGGACGCC,-0.21
24,TACGTAAA,0.484
25,ACGTTGTA,0.394

row,Sequence,PBM E-score
1,CGTATACC,0.132
2,ATCACCAA,0.0298
3,ACCGGGTG,-0.224
4,AAAGGGGT,-0.26
5,ATAAATAC,0.23
6,GTCATCAA,0.33
7,AATAACGT,0.426
8,GCTCGACA,-0.181
9,ACGTTCTG,0.256
10,ATTTCAAC,0.0828
11,AACTGACG,0.363
12,TACGCCTA,0.208
13,GTCTGGGA,-0.133
14,GTACATCA,0.366
15,CCTCTGCA,-0.229
16,ACAACGTA,0.416
17,ACGTCTCC,0.322
18,CCGCCATA,-0.182
19,ATAGAAAG,-0.115
20,ATGACAAA,0.154
21,TCACAAGA,-0.00762
22,ACTCTTCC,-0.0697
23,AAGTGACC,-0.141
24,CGTTGAGA,0.0138
25,CCGTACCC,-0.335

row,Sequence,PBM E-score
1,ACGCTCAA,0.0466
2,GCGTAGAA,0.178
3,AACGTCGA,0.281
4,ATTGCGCC,-0.0972
5,ATGGTTGA,-0.0732
6,ACCGCCGT,-0.264
7,AAGTAAGT,0.0641
8,GTTTTGTA,0.262
9,CGCTAAAA,-0.102
10,AAAACGTC,0.409
11,CTGATGTC,0.173
12,ATCTGGGA,-0.147
13,CACACGGC,-0.0173
14,CACGTCTG,0.23
15,CAGGGTCG,-0.241
16,ACACGAGT,-0.0245
17,GTGATGCA,0.249
18,ATACGTGC,0.406
19,CCGTGATA,-0.0242
20,ACTTATTA,0.157
21,AGTGCGTA,0.376
22,GCGTATGA,0.337
23,ACTTTCAA,0.0541
24,TACACCGA,-0.177
25,AGATGGTC,-0.139

row,Sequence,PBM E-score
1,GCAACGCA,0.0485
2,CGTCAAAC,0.253
3,CAGTGACA,0.0692
4,CCGCAATA,0.0923
5,GCCGCTCC,-0.396
6,ATACCTGC,-0.102
7,CTTTCGTA,0.339
8,GCGGTCCA,-0.323
9,GCGTCGAC,0.0596
10,AACTTACA,0.0844
11,GAGTAAGA,0.0882
12,AGTACTCG,0.0859
13,AGCGTCAG,0.154
14,ACTGCACA,-0.0526
15,GACACCAC,-0.0851
16,CAGGGAAG,-0.212
17,AGTCAATC,0.017
18,CGTCTAAG,0.0318
19,TAAACGAA,0.116
20,AGAACGTA,0.366
21,GGTCATCA,0.207
22,AATGGGAC,-0.215
23,ATGCCAAA,-0.0114
24,ATGACGAG,0.462
25,GCGCCCGC,-0.165

row,Sequence,PBM E-score
1,AAACACGT,0.413
2,ACGACGCG,0.148
3,GATATGAC,0.326
4,ATAAGACG,0.115
5,ACGTGACG,0.462
6,GACACGGC,-0.0578
7,CCCGTAGC,-0.291
8,CCACGTCG,0.168
9,AACGTAAC,0.441
10,TCGCGACA,-0.0189
11,AGGAACAT,0.176
12,CTCGTCAC,0.38
13,AGTAACAC,-0.0531
14,ACGGTCGG,-0.28
15,CAGACCTA,0.125
16,AACTTACC,-0.0258
17,AGTACATA,0.00479
18,CGCTCTCA,-0.0854
19,CATTTTCC,0.122
20,ACTACGTC,0.433
21,CAGTCTTC,-0.187
22,ACGTCTAT,0.338
23,AGTATTTA,0.164
24,CGTCAGGA,0.39
25,GGACCCTA,-0.273

row,Sequence,PBM E-score
1,TTACGAAA,0.396
2,AAACGCAA,0.335
3,CCGTAAGG,-0.15
4,ACCGTAAT,0.201
5,CCGTACGG,-0.262
6,ACTCTCTC,-0.281
7,CACTAGAA,0.023
8,AAATCTCG,0.014
9,GCGTAGCC,0.00349
10,GTGGTTAA,0.205
11,ACTCTCTG,-0.135
12,CTTCTACC,-0.3
13,ACTTAAAA,0.241
14,CTCCCCAC,-0.00257
15,ATATAGAG,-0.151
16,GACGTGGA,0.23
17,AAACCTTG,0.0199
18,ATTTAGTA,0.25
19,ATAACGTG,0.377
20,CCCGCTAC,-0.15
21,GGCGCGAA,-0.151
22,AACTCAGG,-0.0444
23,ACGTTCGA,0.248
24,TACGCGTA,0.387
25,CGGACGTC,0.292

row,Sequence,PBM E-score
1,ATCTGAGA,-0.0991
2,ACGTACAA,0.414
3,AGTGACCC,-0.23
4,CAACTTAC,0.0405
5,GTAACTGA,0.126
6,GAAAATGC,0.0279
7,CCGTAAGC,-0.0492
8,ACGTGTGA,0.401
9,CTAATGGA,-0.158
10,CACGTCGC,0.235
11,ATCGTCAG,0.263
12,ACAATACA,0.0868
13,AGGTCACC,-0.128
14,GTAACGTA,0.421
15,GACGTACA,0.446
16,CTGCACTC,-0.16
17,CATGCGTA,0.38
18,TATCGTGA,0.168
19,CATCCCTC,-0.245
20,ACACGTCA,0.489
21,ACGCGTAC,0.307
22,AGCGTAAT,0.366
23,TAAGGGAA,0.108
